Six molecules from PubChem BioAssay can be followed below.

Assay [1] has as its system Human papillomavirus type 1a protein E7 (residues 44-93). In words: small molecules binding HPV E7 44-93 – biochemical, small-molecule microarray, residues 44-93, 635 nm fluorescence, primary screen (AID 1108).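 Note: E7 fragment applied at 1 µg/mL in TBST for 1 h at 4 C; score combines spot fluorescence with its signal to noise ratio.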 To be noted: fluorescence 635 nm, higher = more signal.
Assay [2] can be described thus: hepatitis C replication reporter changes, two-sided – Huh7 cells, luciferase reporter, HCV replication inhibitor project, primary screen (AID 1109).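 Note: huh7 hepatoma cells harbouring a luciferase neomycin HCV replicon reporter; luciferase luminescence as measure of HCV replicon replication; test concentration not given here.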 The following applies: Huh7 HCV replicon luciferase reporter, 48 h; higher = more signal. Background: Reporter assays use an easily measured gene product as a stand-in for the process of interest.
Assay [3] deals with Left-right determination factor 2 (Homo sapiens) (UniProt O00292). The assay is described as follows: small molecules binding LEFTY2 protein – biochemical, small-molecule microarray, 635 nm fluorescence scan, primary screen (AID 1110). To be noted: higher = more signal.
The target of assay [4] is Calmodulin-1 (Homo sapiens) (UniProt P0DP23). The assay is described as follows: small molecules binding calmodulin-1 with EGTA – biochemical, small-molecule microarray, Cy5-labelled CALM1, profiling panel (AID 1111).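 Note: labelled calmodulin applied in Tris saline Tween buffer holding calcium plus EGTA and DTT.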 The following applies: Cy5-CALM1 binding fluorescence, higher = more signal.
Assay [5] has the same target. The assay is described as follows: small molecules binding Ca-loaded calmodulin-1 – biochemical, small-molecule microarray, Cy5-labelled CALM1, plus calcium, artefact control for SMM control-protein annotation, profiling panel (AID 1112).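 Note: score merges spot fluorescence with signal to noise from triplicate slides.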 To be noted: Cy5-CALM1 binding fluorescence, higher = more signal.
Assay [6] can be described thus: probe aWnt5a binding to arrayed compounds – biochemical, biotinylated probe, 635/667 nm fluorescence, primary screen (AID 1113).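 Note: score merges 667 nm fluorescence intensity with signal-to-noise per printed feature.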 To be noted: small-molecule microarray, higher = more signal.
Assay [7] can be described thus: probe aShh binding to arrayed compounds – biochemical, biotinylated probe, 635/667 nm fluorescence, primary screen (AID 1114).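 Note: probe is biotin-labelled aShh protein from a stem cell growth factor screen; measures binding of labelled protein to compounds printed on the slide; score merges feature fluorescence at 667 nm with signal-to-noise.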 The following applies: small-molecule microarray, higher = more signal.
Assay [8] is described as follows: probe aNog binding to arrayed compounds – biochemical, biotinylated probe, 635/667 nm fluorescence, primary screen (AID 1115).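 Note: probe is biotinylated aNog protein used at 0.15 µg/mL for 1 h at 4 C; z-score combines 667 nm fluorescence of each spot with its signal to noise.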 To be noted: small-molecule microarray, higher = more signal.
For assay [9], the target named is Torsin-1A-interacting protein 1 (Homo sapiens) (UniProt Q5JTV8). In words: compound microarray binding of lysate hLAP1 – cell lysate, small-molecule microarray, COS7 lysate, 635/667 nm fluorescence, primary screen (AID 1116). The following applies: 635 nm fluorescence, higher = more signal.
In assay [10] the target is Alpha-bungarotoxin (Bungarus multicinctus) (UniProt P60615). The assay is described as follows: compounds binding labelled alpha-BTX control protein – biochemical, small-molecule microarray, Alexa647 label, 635/667 nm fluorescence, artefact control for SMM control protein annotation, profiling panel (AID 1117). The following applies: alpha-BTX-A647 binding fluorescence, higher = more signal.

In assay [11] the target is Albumin (Bos taurus) (UniProt P02769). The assay is described as follows: compounds binding labelled BSA control protein – biochemical, small-molecule microarray, Alexa647 label, 635/667 nm fluorescence, artefact control for SMM control protein annotation, profiling panel (AID 1118).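 Note: score merges 667 nm emission intensity and signal-to-noise per printed compound spot.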 The following applies: BSA-A647 binding, fluorescence 635 nm, higher = more signal.
Assay [12] in a line: probe aXIP binding to arrayed compounds – biochemical, NeuroSMM set, 635/667 nm fluorescence, primary screen (AID 1119).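 Note: probe is the protein aXip251-270 applied at 1 µg/mL to compound-printed slides; binding of probe to printed compounds measured as 667 nm fluorescence plus signal to noise.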 To be noted: small-molecule microarray, higher = more signal, called active from +8 up or from −8 down.
The nature of assay [13]: probe aNOTCH3 binding on compound microarray – biochemical, small-molecule microarray, 635/667 nm fluorescence, primary screen (AID 1120).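 Note: probe is a biotin-tagged antibody raised against NOTCH3 rather than NOTCH3 protein; score merges spot fluorescence near 667 nm with spot signal to noise.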 The following applies: higher = more signal.
Assay [14] in a line: probe aNOTCH2 binding on compound microarray – biochemical, small-molecule microarray, 635/667 nm fluorescence, primary screen (AID 1121).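 Note: score merges feature fluorescence read at 667 nm with its signal to noise.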 To be noted: higher = more signal.
Assay [15] deals with Carbonic anhydrase 2 (Homo sapiens) (UniProt P00918). The assay is described as follows: compounds binding carbonic anhydrase 2 – biochemical, small-molecule microarray, Alexa647-labelled CAII, profiling panel (AID 1122). To be noted: CAII-A647 binding fluorescence, higher = more signal.
Assay [16] can be described thus: COS7 lysate on small-molecule microarray, probe aHis, 635 nm (AID 1123).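 Note: z-score combines 667nm fluorescence intensity with signal-to-noise per printed compound spot.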 To be noted: COS7 cell lysate, fluorescence, higher = more signal.
Assay [17] is described as follows: probe aLAP1 signal on lysate-treated microarray – cell lysate, small-molecule microarray, COS7 lysate, primary screen (AID 1124).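 Note: lysate comes from COS7 cells expressing LAP1 and is applied at 0.3 µg/mL; score merges spot fluorescence near 667 nm with signal-to-noise over triplicate slides.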 The following applies: probe aLAP1, fluorescence, higher = more signal.
Assay [18] has as its system Sam68 (KHDRBS1). In words: compounds binding KHDRBS1 protein – biochemical, small-molecule microarray, 635 nm fluorescence, primary screen (AID 1125).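 Note: score merges 667 nm channel intensity with signal to noise over triplicate slides.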 To be noted: higher = more signal.
The subject of assay [19] is Chordin-like protein 2 (CHRDL2). The assay is described as follows: compounds binding chordin-like 2 – biochemical, small-molecule microarray, 635 nm fluorescence, primary screen (AID 1126).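 Note: printed compound slides probed with Chrdl2 protein at 4 µg/mL for 1 h at 4 C; score merges 667 nm emission intensity with signal to noise over three replicate slides.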 To be noted: fluorescence 635 nm, higher = more signal.
The target in assay [20] is Concanavalin-A (Canavalia ensiformis) (UniProt P02866). In words: compounds binding concanavalin A lectin – biochemical, small-molecule microarray, Alexa647 label, 635 nm, artefact control for SMM control protein annotation, primary screen (AID 1127).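 Note: z combines 667 nm emission intensity with signal-to-noise across three replicate slides.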 To be noted: ConA-A647 binding fluorescence, higher = more signal.

Activity calls are given as the source filed them.

Sequence of Alpha-bungarotoxin (Bungarus multicinctus) (P60615 whole entry, looked up): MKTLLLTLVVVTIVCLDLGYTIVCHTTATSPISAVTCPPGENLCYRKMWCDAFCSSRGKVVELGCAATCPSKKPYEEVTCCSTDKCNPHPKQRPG
Sequence of Left-right determination factor 2 (Homo sapiens) (O00292 whole entry, looked up): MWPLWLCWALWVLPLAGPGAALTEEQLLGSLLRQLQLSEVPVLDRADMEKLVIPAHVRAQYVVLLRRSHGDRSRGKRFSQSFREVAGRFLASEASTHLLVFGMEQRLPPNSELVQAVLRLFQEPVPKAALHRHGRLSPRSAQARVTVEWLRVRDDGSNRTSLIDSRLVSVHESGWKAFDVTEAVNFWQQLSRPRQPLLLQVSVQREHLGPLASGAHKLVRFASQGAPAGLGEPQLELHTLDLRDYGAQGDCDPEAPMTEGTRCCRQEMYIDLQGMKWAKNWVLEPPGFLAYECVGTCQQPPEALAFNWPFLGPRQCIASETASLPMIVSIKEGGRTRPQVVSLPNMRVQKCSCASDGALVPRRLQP
Sequence of Torsin-1A-interacting protein 1 (Homo sapiens) (Q5JTV8 whole entry, looked up): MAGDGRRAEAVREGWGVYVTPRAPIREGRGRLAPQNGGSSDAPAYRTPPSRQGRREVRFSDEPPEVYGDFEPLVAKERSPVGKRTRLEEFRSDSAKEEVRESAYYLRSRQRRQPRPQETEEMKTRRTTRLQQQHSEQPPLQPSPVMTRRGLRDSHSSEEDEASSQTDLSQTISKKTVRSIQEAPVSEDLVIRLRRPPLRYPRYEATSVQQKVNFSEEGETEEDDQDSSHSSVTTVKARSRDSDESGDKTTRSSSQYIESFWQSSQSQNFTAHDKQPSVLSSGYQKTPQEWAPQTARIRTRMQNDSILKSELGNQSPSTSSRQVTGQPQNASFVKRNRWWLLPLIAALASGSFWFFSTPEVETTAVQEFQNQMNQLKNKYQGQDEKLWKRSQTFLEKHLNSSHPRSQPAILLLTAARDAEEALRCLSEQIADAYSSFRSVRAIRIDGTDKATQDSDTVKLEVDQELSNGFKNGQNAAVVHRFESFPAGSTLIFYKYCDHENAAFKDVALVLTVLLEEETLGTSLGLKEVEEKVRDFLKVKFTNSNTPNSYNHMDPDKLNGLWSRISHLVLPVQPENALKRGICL
Sequence of Concanavalin-A (Canavalia ensiformis) (P02866 whole entry, looked up): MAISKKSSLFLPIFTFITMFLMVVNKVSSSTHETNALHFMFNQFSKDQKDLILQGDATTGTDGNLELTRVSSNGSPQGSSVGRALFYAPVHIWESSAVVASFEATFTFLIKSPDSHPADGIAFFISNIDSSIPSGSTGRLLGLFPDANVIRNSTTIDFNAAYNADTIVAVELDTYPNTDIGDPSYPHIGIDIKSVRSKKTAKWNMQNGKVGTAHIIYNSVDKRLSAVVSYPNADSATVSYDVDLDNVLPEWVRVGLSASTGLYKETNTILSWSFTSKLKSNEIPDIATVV
Sequence of Albumin (Bos taurus) (P02769 whole entry, looked up): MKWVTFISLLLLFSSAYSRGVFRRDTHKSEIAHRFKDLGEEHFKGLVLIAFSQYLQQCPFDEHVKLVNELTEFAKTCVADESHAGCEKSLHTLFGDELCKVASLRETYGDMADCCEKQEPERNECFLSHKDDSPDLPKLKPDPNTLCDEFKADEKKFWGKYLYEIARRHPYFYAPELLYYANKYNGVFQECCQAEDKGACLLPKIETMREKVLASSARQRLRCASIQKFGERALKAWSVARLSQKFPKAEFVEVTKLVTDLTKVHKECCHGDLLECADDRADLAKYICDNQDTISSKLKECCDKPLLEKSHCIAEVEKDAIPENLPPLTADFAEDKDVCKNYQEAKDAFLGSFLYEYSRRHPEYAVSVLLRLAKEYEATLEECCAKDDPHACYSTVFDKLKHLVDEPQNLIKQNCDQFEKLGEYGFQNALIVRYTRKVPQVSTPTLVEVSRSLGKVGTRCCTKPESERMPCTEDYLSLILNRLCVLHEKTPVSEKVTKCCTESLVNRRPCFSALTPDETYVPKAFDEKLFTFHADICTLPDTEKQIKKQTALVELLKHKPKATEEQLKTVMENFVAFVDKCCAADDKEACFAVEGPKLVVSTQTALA

In the case of `COCCOC(=O)N1C(=O)[C@@]2(c3cc(C#CCNC(N)=O)ccc31)[C@H](C(=O)N1CCCCCCC1)[C@H]1C(=O)O[C@H](c3ccccc3)[C@H](c3ccccc3)N1[C@@H]2c1ccc(O)cc1`, the composite z-score in assay [1] is 0.964; in assay [3] it was 0.212; in assay [4] it was 0.356; in assay [5], -0.947; in [6] it was -0.164; in assay [7] it was -0.214. In addition, the composite z-score was -0.456 in [8]; 0.546 in assay [9]; 0.863 in [10]; 0.0763 in assay [11]; 0.239 in assay [13]; -0.0714 in assay [14]. The composite z-score in [15] came to 0.354; in [16], 0.654; in [17], 0.285; in assay [18], 1.11; in assay [19] it was 0.626; in assay [20], 1.03. The same molecule came in with a z-score in assay [2] of -1.07. Also, the composite Z-score in assay [12] is 0.559 (inactive).
For the molecule `CCOC(=O)C1=CC[C@@H](c2ccccc2)N(S(=O)(=O)c2ccc(C)cc2)C1`, the composite z-score was 0.493 in assay [1]; -0.0161 in assay [3]; -0.11 in assay [4]; -0.374 in assay [5]; -0.0459 in [6]; 0.485 in assay [7]. The composite z-score is 0.005 in assay [8]; 0.127 in [9]; 0.329 in [10]; 0.425 in assay [11]; 0.283 in assay [13]; -0.0176 in assay [14]. Further, the composite z-score in assay [15] was 0.38; in assay [16], 0.522; in [17], 0.786; in assay [18] it was 0.143; in assay [19], 0.565; in [20], -0.264. For the same molecule, the z-score in assay [2] was -2.23. In [12], the composite Z-score is -0.0056 (inactive).
As for `C[C@]12C(=O)N(CCCCCCO)[C@@H]3C(=O)N(c4ccc(Cl)cc4)CC=CC31O[C@@H]1/C=C\CCCOC(=O)C12` (stereo not given in full), the composite z-score is -0.358 in assay [1]; -1 in assay [3]; -0.821 in [4]; -0.559 in assay [5]; 0.0297 in assay [6]; -0.0813 in assay [7]. Moreover, the composite z-score is 0.782 in assay [8]; 0.121 in assay [9]; -0.0604 in assay [10]; 0.377 in [11]; -0.16 in assay [13]; -0.136 in assay [14]. In addition, the composite z-score in assay [15] was 0.695; in [16] it was 2.08; in assay [17], -0.133; in assay [18], 0.488; in [19], -1.75; in assay [20] it was -0.403. Besides, the z-score in assay [2] was -0.67. In addition, the composite Z-score in [12] was 1.82 (inactive).
For `NC(=O)N1C(=O)C2C(C1=O)C1C=C(c3ccc(CO)cc3)C2C(C2CC2)N1Cc1sc2ccccc2c1Cl` (stereo not given), the composite z-score stood at 0.0882 in assay [1]; 1.27 in assay [3]; 0.867 in [4]; 0.163 in assay [5]; 0.272 in assay [6]; 0.0756 in assay [7]. Moreover, the composite z-score in assay [8] was 0.264; in assay [9], 1.9; in assay [10], 2.12; in assay [11], 0.849; in [13] it was 0.0225; in assay [14], -0.101. For the same molecule, the composite z-score in assay [15] turned out to be 0.468; in assay [16], 1.67; in assay [17], 0.733; in [18] it was 1.31; in assay [19], 0.441; in assay [20], 1.18. The z-score in assay [2] is -1.39. In addition, the composite Z-score in assay [12] was 0.742 (inactive).
Regarding `C=C(C(=O)CC[C@H](OC(=O)c1cccnc1)c1cccc(OCCO)c1)C(C)C`, the composite z-score in assay [1] is 0.074; in [3], -0.507; in [4], -1.21; in assay [5], -1.58; in assay [6], -0.124; in assay [7], 0.0952. Further, the composite z-score in assay [8] is 0.151; in assay [9] it was 0.307; in assay [10], -0.0234; in assay [11], -0.849; in assay [13] it was -0.0971; in assay [14], -0.161. Further, the composite z-score in assay [15] is 0.0143; in assay [16], 0.0609; in assay [17], -0.0536; in assay [18], 0.481; in [19] it was -0.507; in assay [20], -0.0842. The molecule also registered a z-score in assay [2] of -3.63. Moreover, in [12], the composite Z-score was 0.587 (inactive).
As for `O=C1OCC=C[C@H]2OC34C=CCN(Cn5nnc6ccccc65)C(=O)[C@H]3N(CCCCCCO)C(=O)[C@@H]4[C@@H]12` (stereo not given in full), the composite z-score in [1] is -0.0554; in assay [3], -1.14; in [4], -0.129; in assay [5] it was -0.004; in [6] it was -0.152; in assay [7], -0.16. Further, the composite z-score was 0.162 in assay [8]; 3.14 in [9]; -0.608 in assay [10]; -1.02 in [11]; -0.165 in assay [13]; -0.126 in assay [14]. For the same molecule, the composite z-score in [15] is 0.904; in assay [16] it was 0.718; in [17], 0.79; in assay [18], 0.0126; in [19], -0.743; in [20] it was -1.01. The z-score in assay [2] is -0.113. Further, the composite Z-score in assay [12] is 0.648 (inactive).
